An excerpt weighted towards active compounds, which were near 2% of everything screened.
Abeta yeast res – A-beta toxicity reversal in yeast; Potency, µM (doses to about 46.1 µM), usual class: activators; AID 1347071; yeast expressing A-beta42, growth rescue, OD600, 48 h; response scale: 0% DMSO, 100% iron-clioquinol control; 0.063% of 410,000 active; further: potency means the concentration at half of the fitted maximal effect; nearly all actives have a fitted effect of over 55% in size
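Yeast A-beta toxicity model in growth medium with pinned compounds, 48 h at 30 C; growth read as absorbance at 600 nm. Normalized to FeCl3/clioquinol equimolar mix (positive) and DMSO (negative).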
FUS yeast rescue – suppressors of FUS proteinopathy in yeast. S. cerevisiae FUS-expressing, growth rescue, OD600, 24 h. Potency, µM (titrated, usually from 76.6 µM), actives largely listed as activators. 0.24% of 390,000 active;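 further: potency means the concentration at half of the fitted maximal effect; plate controls were DMSO vehicle for no effect and reference control for full effect; nearly all actives have a fitted effect of over 55% in size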
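Toxicity suppression screen in FUS-yeast. Cells induced with 2% galactose, starting OD 0.005, treated 24hr at 30C with compounds at multiple final concentrations; growth by OD600.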
aSyn yeast inh – alpha-synuclein toxicity inhibition in yeast; AID 652106; Yeast expressing alpha-synuclein, growth rescue, BacTiter-Glo, 24 h; Potency, µM (series often up to 46.1 µM), without a hit: at the highest dose growth rescue (activation), hits mostly activators; 0.14% of 370,000 active; further: potency means the concentration at half of the fitted maximal effect; % of control where 0% means no effect; nearly all actives have a fitted effect of over 65% in size
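Screening used galactose-induced yeast with toxic alpha-synuclein levels, exposed to compound for 24 hr at 30 deg C. Cell growth, read with BacTiter-Glo luminescence, gave the measured signal.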
IDH1 R132H inh – human IDH1 R132H inhibition; O75874; IDH1-R132H enzyme, NADPH consumption, diaphorase/resazurin fluorescence; Potency, µM (titrated, usually from 76.6 µM), for inactives: at the highest dose activity change, negative = inhibition, hits mostly inhibitors; 0.093% of 390,000 active; AID 602179; further: potency means the concentration at half of the fitted maximal effect; on the % scale 0 is the no-effect control and ±100 the full control effect; nearly all actives have a fitted effect of over 65% in size
Target sequence (O75874 whole entry R132H, stated change not applied): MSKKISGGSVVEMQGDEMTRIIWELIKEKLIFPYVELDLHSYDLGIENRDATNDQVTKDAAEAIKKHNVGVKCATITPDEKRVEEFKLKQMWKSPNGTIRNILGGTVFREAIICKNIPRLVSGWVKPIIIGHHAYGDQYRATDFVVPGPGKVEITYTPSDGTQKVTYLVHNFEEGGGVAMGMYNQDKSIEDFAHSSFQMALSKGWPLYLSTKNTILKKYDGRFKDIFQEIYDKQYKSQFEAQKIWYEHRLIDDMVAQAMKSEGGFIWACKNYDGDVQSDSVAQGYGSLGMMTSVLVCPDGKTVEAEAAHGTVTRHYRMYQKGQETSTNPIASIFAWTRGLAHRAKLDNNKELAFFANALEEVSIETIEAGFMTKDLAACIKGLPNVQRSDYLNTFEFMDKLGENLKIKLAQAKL
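IDH1-R132H (0.5 ug/mL) preincubated 30 min with compound, then NADPH (0.016 mM) and alpha-KG (2 mM) added; 80 min at RT, pH 7.5. Remaining NADPH coupled via diaphorase/resazurin to fluorescence (540/590 nm); concentration-response curves normalized to no-enzyme control.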
LDHA inh – LDHA (human) enzyme inhibition; P00338; 0.15% of 480,000 active; activity change, % (values are at about 110 or 230 µM); purified LDHA, NADH/diaphorase-resazurin fluorescence; hits give low values; in the data active means activity change below about -30%; inconclusive means mostly about -25% to -30%;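 further: plate controls were DMSO wells for no effect and wells without enzyme for full effect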
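LDH5 2 nM; NADH 0.06 mM, pyruvate 0.2 mM; 200 mM Tris pH 7.4, EDTA, Tween-20; 5 min RT. Detection: diaphorase 0.133 mg/mL + resazurin 37 µM, fluorescence ex540/em590 at 0 and 20 min; normalized to enzyme-free and DMSO wells.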
TDP43 rescue – TDP-43 toxicity inhibition in yeast | TDP-43 expressing yeast growth rescue, BacTiter-Glo, 24 h | Potency, µM (titrated, usually from 46.1 µM), without a hit: at the highest dose growth rescue (activation), hits mostly activators | 1.8% of 410,000 active; further: potency means the concentration at half of the fitted maximal effect; % of control where 0% means no effect; nearly all actives have a fitted effect of over 50% in size
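Yeast cells expressing TDP-43 under galactose induction are exposed to compounds for 24 hr at 30 deg C. BacTiter-Glo luminescence measures growth, so protective compounds score as activators.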
Resorufin autofl – autofluorescence interference, mutant IDH1 hit counter-screen; shares compounds with IDH1 R132H inh; 750 tested, under 10 active; Resorufin detection reagent fluorescence interference, cell-free; inhibition of signal, % at 51.2 µM;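 further: 0% = wells with normal resorufin and full inhibition = wells lacking resorufin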
IDH1 WT – wild-type IDH1 (human) inhibition counterscreen; shares compounds with IDH1 R132H inh; WT IDH1 enzyme, NADPH diaphorase/resazurin fluorescence; Potency, µM (titrated, usually from 115 µM), for the others: top-dose activity change, negative = inhibition, usual class: inhibitors; 9% of 750 active; AID 623995;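 further: potency means the concentration at half of the fitted maximal effect; 0% = full WT IDH1 enzyme control and full inhibition = no enzyme wells; nearly all actives have a fitted effect of over 55% in size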
Target sequence (O75874 whole entry, looked up): as the sequence (O75874 whole entry R132H, stated change not applied) above, with H132R counted along it
mIDH1 confirm – inhibits human mutant IDH1 enzyme in cherrypick confirmation | Potency, µM (doses to about 76.6 µM), inactives show at the highest dose activity change, negative = inhibition, actives largely listed as inhibitors | shares compounds with IDH1 R132H inh | 83% of 750 active | AID 624002 | IDH1 R132H enzyme, NADPH diaphorase/resazurin fluorescence; further: potency means the concentration at half of the fitted maximal effect; nearly all actives have a fitted effect of over 50% in size
* = called active by the depositor. Unless noted, the call rests on the fitted dose curve; in most records, active means well fitted curve in the direction sought with a large enough effect; inconclusive means small, poorly fitted or top-dose-only effect, or another doubt; inactive means no such curve, though single readings can be large; an effect the other way counts as inactive or inconclusive.

COc1cc(C2CC(=O)c3c(C)nc(Nc4ccccc4)nc3C2)cc(OC)c1OC (stereo not given) was read as LDHA inh -3.9.
`O=C(CCCC(=O)N(c1ccc2c(c1)OCCO2)C(C(=O)NC1CCCCC1)c1ccc(Cl)cc1)Nc1ccccn1` (stereo not given) gave Abeta yeast res inactive, FUS yeast rescue inactive, aSyn yeast inh 6.9%, IDH1 R132H inh inconclusive, LDHA inh 1.5, TDP43 rescue -4.5%, Resorufin autofl -6.9, IDH1 WT 0.4% and mIDH1 confirm 12.6µM*.
Screening CCC(Oc1ccccc1)C(=O)Nc1nnc(S(=O)(=O)N2CCCCC2)s1 (stereo not given) returned Abeta yeast res inactive, FUS yeast rescue inconclusive, aSyn yeast inh 11.0%, IDH1 R132H inh 4.9%, LDHA inh -4.8 and TDP43 rescue 7.9%.
`COc1cccc(C(C(=O)NC2CCCCC2)N(C(=O)c2ccco2)c2ccccc2OC)c1` (stereo not given) gave Abeta yeast res inactive, FUS yeast rescue inactive, aSyn yeast inh -4.4%, IDH1 R132H inh inconclusive, LDHA inh 1.4, TDP43 rescue -1.6%, Resorufin autofl -4.4, IDH1 WT -4.7% and mIDH1 confirm inconclusive.
Cc1cc(C)cc(N(C(=O)CNC(=O)c2ccco2)C(C(=O)NC2CCCCC2)c2cccnc2)c1 (stereo not given) was read as Abeta yeast res inactive, FUS yeast rescue inactive, aSyn yeast inh -3.5%, IDH1 R132H inh inconclusive, LDHA inh -3.4, TDP43 rescue -2.9%, Resorufin autofl -2.0, IDH1 WT 0.2% and mIDH1 confirm inconclusive.
Screening CNc1ccc(-c2nc(-c3ccncc3)no2)cc1[N+](=O)[O-] returned Abeta yeast res inactive, FUS yeast rescue inactive, IDH1 R132H inh 0.0%, LDHA inh 1.9 and TDP43 rescue -2.8%.
`COc1cc(-c2nc3c(c(C)nn3-c3ccccc3)c3cc(OC)c(OC)cc23)ccc1O` gave Abeta yeast res inactive, FUS yeast rescue inactive, aSyn yeast inh 7.5%, IDH1 R132H inh inconclusive, LDHA inh 1.2, TDP43 rescue 10.8%, Resorufin autofl 1.5, IDH1 WT 0.1% and mIDH1 confirm 10µM*.
`COc1ccc(C(C(=O)Nc2ccc(C(C)C)cc2)N(Cc2ccco2)C(=O)CC2NC(=O)NC2=O)cc1` (stereo not given) gave Abeta yeast res inactive, FUS yeast rescue inconclusive, aSyn yeast inh 9.1%, IDH1 R132H inh inconclusive, LDHA inh 1.0, TDP43 rescue -6.3%, Resorufin autofl -10.2, IDH1 WT -6.0% and mIDH1 confirm 31.6µM*.
For COc1cc(C2CC(=O)Nc3nc(N4CCCCC4)sc32)ccc1OCC(N)=O (stereo not given) the results were LDHA inh 97.1.
O=C1c2[nH]nc(-c3ccc(F)cc3)c2C(c2ccccc2F)N1c1ccccc1 (stereo not given) was read as Abeta yeast res inactive, FUS yeast rescue inactive, IDH1 R132H inh inconclusive, LDHA inh 0.6, TDP43 rescue 0.0%, Resorufin autofl 0.9, IDH1 WT 1.5% and mIDH1 confirm inconclusive.
For COc1cccc(C(c2sc3nc(C)nn3c2O)N2CCN(c3ccccc3F)CC2)c1 (stereo not given) the results were Abeta yeast res inactive, FUS yeast rescue inconclusive, aSyn yeast inh 4.2%, IDH1 R132H inh -3.9%, LDHA inh -2.0 and TDP43 rescue 0.2%.
Screening CC1=NOC(=O)/C1=C\c1ccc(-c2ccc(Br)cc2)o1 returned Abeta yeast res inactive, FUS yeast rescue inactive, aSyn yeast inh -5.2%, IDH1 R132H inh 20.7µM*, LDHA inh -2.8, TDP43 rescue inconclusive, Resorufin autofl 1.4, IDH1 WT inconclusive and mIDH1 confirm 22.4µM*.
Cc1ccc(N(C(=O)Cc2cccs2)C(C(=O)NC2CCCCC2)c2ccccn2)cc1C (stereo not given) was read as Abeta yeast res inactive, FUS yeast rescue inconclusive, aSyn yeast inh 8.5%, IDH1 R132H inh inconclusive, LDHA inh -0.9, TDP43 rescue -0.2%, Resorufin autofl -1.1, IDH1 WT 2.1% and mIDH1 confirm 10µM*.
`COc1ccc(NS(=O)(=O)c2ccc(N/N=C/c3ccc(C)s3)c([N+](=O)[O-])c2)cc1` gave LDHA inh -1.8.
Cc1cccc(NC(=O)CSC2=C(C#N)C(c3ccccc3C)C3=C(CCCC3=O)N2)c1 (stereo not given) was read as LDHA inh 3.5.
For COc1ccc(-c2c(-c3ccsc3)oc(=O)c3cc(OC)c(OC)cc23)cc1 the results were Abeta yeast res inactive, FUS yeast rescue inactive, aSyn yeast inh -7.6%, IDH1 R132H inh 11.2µM*, LDHA inh -2.9, TDP43 rescue 29.6%, Resorufin autofl 5.2, IDH1 WT -0.4% and mIDH1 confirm 8.91µM*.
`O=C(CSc1ncnc2scc(-c3ccccc3)c12)Nc1ccc(F)cc1` gave LDHA inh 1.9.
`COc1ccc(NC(=O)C2Cc3c(-c4cccc(NC(C)=O)c4)ccnc3O2)cc1` (stereo not given) gave Abeta yeast res inactive, FUS yeast rescue inactive, aSyn yeast inh 6.2%, LDHA inh 4.6 and TDP43 rescue 13.2%.
`Cc1ccc(NC2c3ncccc3C(=O)N2Cc2cccs2)cc1` (stereo not given) gave Abeta yeast res inactive, FUS yeast rescue inactive, aSyn yeast inh 8.0%, IDH1 R132H inh 52.1µM*, LDHA inh -1.7, TDP43 rescue -3.1%, Resorufin autofl -2.9, IDH1 WT 1.8% and mIDH1 confirm -21.0%.
Screening COc1ccc(-c2ccc(CCC(=O)NC3CCCCC3)o2)cc1 returned LDHA inh 4.3.
Cn1c(NCC(O)c2ccccc2)nc2c1c(=O)n(Cc1ccc(Cl)cc1)c(=O)n2C (stereo not given) was read as Abeta yeast res inactive, FUS yeast rescue inactive, aSyn yeast inh -4.6%, IDH1 R132H inh 1.1%, LDHA inh -0.8 and TDP43 rescue -13.9%.
O=C(c1ccncc1)N1CCN(Cc2c[nH]c3ccccc23)CC1 was read as LDHA inh 1.3.

High-throughput results deposited in PubChem by National Center for Advancing Translational Sciences (NCATS).
